# Experimental data reported in PubChem BioAssay.
# Target: Focal adhesion kinase 1 (Homo sapiens) (UniProt Q05397)
# Test: small-molecule microarray binders of FAK, primary screen, biochemical, 635/667 nm fluorescence, BSA, DTT (AID 1130);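 also: composite of spot emission at 667 nm and signal to noise over triplicate slides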
# Conditions: PTK2 binding, 635 nm fluorescence, higher = more signal
# Chain of Focal adhesion kinase 1 (Homo sapiens) (Q05397 whole entry, looked up): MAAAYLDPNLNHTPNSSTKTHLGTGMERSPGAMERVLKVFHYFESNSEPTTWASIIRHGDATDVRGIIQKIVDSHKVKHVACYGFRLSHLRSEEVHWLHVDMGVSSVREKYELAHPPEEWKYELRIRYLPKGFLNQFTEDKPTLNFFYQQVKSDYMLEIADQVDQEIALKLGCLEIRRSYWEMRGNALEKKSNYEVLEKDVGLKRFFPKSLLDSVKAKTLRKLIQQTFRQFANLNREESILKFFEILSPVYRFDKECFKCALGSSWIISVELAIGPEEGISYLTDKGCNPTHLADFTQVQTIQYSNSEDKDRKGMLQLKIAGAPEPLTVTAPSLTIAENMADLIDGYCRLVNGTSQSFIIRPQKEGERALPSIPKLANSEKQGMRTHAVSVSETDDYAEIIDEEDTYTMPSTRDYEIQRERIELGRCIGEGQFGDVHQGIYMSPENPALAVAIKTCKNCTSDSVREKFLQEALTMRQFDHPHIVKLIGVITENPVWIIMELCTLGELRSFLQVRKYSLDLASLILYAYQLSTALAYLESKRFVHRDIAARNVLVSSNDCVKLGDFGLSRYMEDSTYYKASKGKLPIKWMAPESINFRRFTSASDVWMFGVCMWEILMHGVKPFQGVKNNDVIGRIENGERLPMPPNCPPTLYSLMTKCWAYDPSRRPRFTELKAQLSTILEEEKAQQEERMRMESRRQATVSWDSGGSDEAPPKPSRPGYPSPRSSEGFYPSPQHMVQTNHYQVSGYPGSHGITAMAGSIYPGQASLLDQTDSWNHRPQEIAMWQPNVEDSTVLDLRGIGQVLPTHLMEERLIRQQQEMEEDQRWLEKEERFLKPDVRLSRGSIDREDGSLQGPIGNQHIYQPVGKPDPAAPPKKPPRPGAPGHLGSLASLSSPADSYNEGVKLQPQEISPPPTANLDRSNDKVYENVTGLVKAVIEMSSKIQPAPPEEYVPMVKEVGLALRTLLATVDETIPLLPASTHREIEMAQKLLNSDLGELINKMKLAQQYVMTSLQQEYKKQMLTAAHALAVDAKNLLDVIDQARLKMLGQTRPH
row,Structure (SMILES),composite z-score
1,O=c1cccc(C=Cc2ccccc2)o1,-0.599
2,CCCCC(CC)C(O)C1C=CC2C(=O)N(c3ccccc3)C(=O)C2N1Nc1ccccc1 (stereo unspecified),0.462
3,COc1ccc([Si](C)(C)[C@@H]2[C@@H](CC(=O)N(CCO)Cc3ccccc3)O[C@]3(C(=O)N(C)c4ccccc43)[C@H]2C)cc1,0.495
4,CC(C)C[C@@H]1NC(=O)[C@H]2C[C@@H](C(=O)NCCCCCNC(=O)CS)[C@@H](c3cccc(OCCO)c3)N2C1=O,0.603
5,O=C(OCCF)C1=CCC(c2cccc(Cl)c2)O1 (stereo unspecified),0.475
6,O=C(O)[C@@]1(Cc2ccccc2)N=C(c2ccc(OCCCO)cc2)O[C@H]1c1ccccc1,-0.233
7,CO[C@H]1O[C@H](CO)[C@@H](OC(=O)Nc2ccc(Oc3ccccc3)cc2)[C@H](OC(=O)Nc2ccccc2)[C@H]1OC(=O)Nc1ccccc1,1.12
8,O=C(CS)NCCCCCCNC(=O)[C@H]1C[C@H]2C(=O)NCC(=O)N2[C@H]1c1ccc(O)cc1,0.147
9,COCCOC(=O)N1C(=O)[C@@]2(c3cc(C#CCCO)ccc31)[C@H](c1ccc(O)cc1)N1[C@H](c3ccccc3)[C@H](c3ccccc3)OC(=O)[C@H]1[C@@H]2C(N)=O,0.0329
10,CC(C)(C)N1CC=CC23O[C@@H]4/C=C\CCCOC(=O)C4[C@H]2C(=O)N(CCO)[C@@H]3C1=O (stereo partly specified),0.19

# Test system: Fibrinogen (Alexa647-labelled)
# Test: fibrinogen binders on compound microarrays, profiling panel, artefact control for SMM control-protein annotation, biochemical, small-molecule microarray, 635/667 nm fluorescence (AID 1131);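 also: z-score merges 667 nm fluorescence with per-spot signal-to-noise over triplicate slides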
# Conditions: fibrinogen-A647 binding fluorescence, higher = more signal
row,Structure (SMILES),composite z-score
1,COc1cc(CO)ccc1OC(C)=O,0.555
2,COc1ccc(C#Cc2ccc3c(c2)[C@]2(C(=O)N3)[C@H](c3ccc(O)cc3)N3[C@H](c4ccccc4)[C@H](c4ccccc4)OC(=O)[C@H]3[C@@H]2C(=O)N2CCCCCCC2)cc1,0.702
3,CN1C=C(C(=O)OCCS(C)(=O)=O)C(C(=O)OCCS(C)(=O)=O)=CC(CCCO)=CC1C1CC1 (stereo unspecified),0.901
4,COCCOC(=O)N1C(=O)[C@@]2(c3cc(C#CCC(C(=O)OC)C(=O)OC)ccc31)[C@H](c1ccc(O)cc1)N1[C@H](c3ccccc3)[C@H](c3ccccc3)OC(=O)[C@H]1[C@@H]2C(N)=O,0.75
5,COc1ccc(NN2C(C(O)c3ccc(OC)c(OCc4ccccc4)c3)C=CC3C(=O)N(C4CCCCC4)C(=O)C32)cc1 (stereo unspecified),1.01
6,CC(C)N1CC=CC23O[C@@H]4C=CCOC(=O)[C@@H]4[C@H]2C(=O)N(CCO)[C@@H]3C1=O (stereo partly specified),-0.766
7,O=C1c2ccccc2[C@@]2(Cc3ccccc3N(Cc3ccccc3)C2=O)[C@H](c2ccc(CO)cc2)N1C1CCCCC1,-0.0673
8,CO[C@H]1O[C@H](CO)[C@@H](OC(=O)Nc2ccc3c(c2)OCO3)[C@H](OC(=O)Nc2ccccc2)[C@H]1OC(=O)Nc1ccccc1,0.995
9,CC(C)C[C@@H]1NC(=O)[C@@H]2C[C@H](C(=O)NCCCCCC[N+](C)(C)C)[C@H](c3ccc(O)cc3)N2C1=O,0.427
10,N#Cc1ccc(NN2C(C(O)C3CCCCC3)C=CC3C(=O)N(c4ccccc4)C(=O)C32)cc1 (stereo unspecified),1.03
11,O=c1oc(-c2ccccc2)nc2cc(Br)ccc12,0.481
12,COC(=O)[C@@]1(Cc2ccc(OC)cc2)[C@H]2c3cc(C(=O)N(C)C)n(Cc4c(OC)[nH]cc(C)c4=O)c3C[C@H]2CN1C(=O)c1ccccc1,0.324
13,CC(C)NC(=O)[C@@H]1c2ccccc2C(=O)N(Cc2ccccc2)[C@H]1c1ccc(CO)cc1,-0.367
14,O=C1C=CC(=O)[C@@H]2CC(COc3ccccc3)=C3[C@@H](CCc4ccccc4)OB(O)C[C@@H]3[C@H]12,-0.0249
15,C=CCC(OC(C)=O)[C@@H]1[C@@H](N(Cc2cccc3ccccc23)C(=O)c2cccc3ccccc23)c2cc(OCCCO)ccc2N1C(=O)c1ccc2ccccc2n1 (stereo partly specified),0.868
16,O=C1[C@]2(CO)C=C(Br)[C@@H](C[C@@H]2c2ccccc2)[C@@]12CO2,0.262
17,COCC1=C2[C@@H](CCc3ccccc3)OB(O)C[C@@H]2[C@@H]2C(=O)N(Cc3ccccc3)C(=O)[C@@H]2C1,1
18,CCOC(=O)C1=CC[C@@H](c2ccccc2)N(S(=O)(=O)c2ccc(C)cc2)[C@H]1C(=O)OCC,0.0499
19,Cc1ccccc1C(O)C1C=CC2C(=O)N(C)C(=O)C2N1Nc1ccccc1 (stereo unspecified),1.01
20,C=CCC(OC(C)=O)[C@@H]1[C@@H](N(Cc2ccc(-c3ccccc3)cc2)C(=O)Cc2ccc(OC)cc2)c2cc(OCCCO)ccc2N1C(=O)c1ccc2ccccc2n1 (stereo partly specified),0.534
21,CCN(CC)c1ccc(N2CC=CC34O[C@@H]5C=CCCOC(=O)C5[C@H]3C(=O)N(CCCCCO)[C@@H]4C2=O)cc1 (stereo partly specified),-0.471
